Assay [1] is described as follows: Human pregnane X receptor (PXR) small molecule agonists, qHTS cell viability counter screen (AID 1346977). Note: nearly all actives have a fitted effect of over 50% in size. An outline of the steps:
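PXR-Luc HepG2 cells in medium with 5% charcoal-stripped FBS were pre-incubated 5hr, then exposed to compounds for 24hr at 37C. Viability was read in the same wells by CellTiter-Fluor fluorescence, reagent added after 23hr with a 1hr incubation.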
(In qHTS, concentration-response curves come from the screen itself.)

A short description of assay [2]: Caspase-3/7 induction in HepG2 cells by small molecules, qHTS assay (AID 1346978). Note: nearly all actives have a fitted effect of over 15% in size. The method in brief: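 Caspase-3/7 induction was measured by Caspase-Glo 3/7 luminescence (30 min, room temperature) after a 17 hr compound exposure of wild-type HepG2 cells seeded at 2,000 per well and pre-incubated 5 hr.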
Assay [3] can be described thus: Caspase-3/7 induction in CHO-K1 cells by small molecules, qHTS cell viability counter screen (AID 1346979). Note: nearly all actives have a fitted effect of over 35% in size. The method in brief: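 Wild-type CHO-K1 cells were seeded at 1,500 per well, rested 5hr at 37 C, then exposed to compounds in DMSO. After 16hr, CellTiter-Fluor reagent was added and fluorescence read 1hr later as the viability measure.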
Assay [4] is described as follows: Caspase-3/7 induction in CHO-K1 cells by small molecules, qHTS assay (AID 1346980). Note: nearly all actives have a fitted effect of over 15% in size. An outline of the steps: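 Luminescent Caspase-Glo 3/7 read (30min, room temperature) quantified apoptosis induction. Cells were wild-type CHO-K1, treated with compound for 17hr at 37 C and 5% CO2.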
Assay [5] can be described thus: Caspase-3/7 induction in HepG2 cells by small molecules, qHTS cell viability counter screen (AID 1346981). Note: series mostly up to about 92 µM; nearly all actives have a fitted effect of over 30% in size. The method in brief:
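The parent HepG2 line is plated at 2,000 cells per well and rested 5 hr before compound pinning from DMSO stocks. Following a 16-hr treatment at 37 C, a fluorogenic live-cell substrate (CellTiter-Fluor) reports viability after 1 hr.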

The target in assay [6] is Nuclear receptor subfamily 1 group I member 2 (Homo sapiens) (UniProt O75469). The assay is described as follows: Human pregnane X receptor (PXR) small molecule agonists, qHTS assay (AID 1346982). Note: nearly all actives have a fitted effect of over 35% in size. Note: potency is the fitted concentration of half-maximal effect. The method in brief: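 After plating in 5% charcoal-stripped FBS and a 5 hr rest, PXR-Luc HepG2 cells received compounds in DMSO. Following 24 hr at 37 C, ONE-Glo was added and light output read.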
Nuclear receptor subfamily 1 group I member 2 (Homo sapiens), sequence (O75469 whole entry, looked up): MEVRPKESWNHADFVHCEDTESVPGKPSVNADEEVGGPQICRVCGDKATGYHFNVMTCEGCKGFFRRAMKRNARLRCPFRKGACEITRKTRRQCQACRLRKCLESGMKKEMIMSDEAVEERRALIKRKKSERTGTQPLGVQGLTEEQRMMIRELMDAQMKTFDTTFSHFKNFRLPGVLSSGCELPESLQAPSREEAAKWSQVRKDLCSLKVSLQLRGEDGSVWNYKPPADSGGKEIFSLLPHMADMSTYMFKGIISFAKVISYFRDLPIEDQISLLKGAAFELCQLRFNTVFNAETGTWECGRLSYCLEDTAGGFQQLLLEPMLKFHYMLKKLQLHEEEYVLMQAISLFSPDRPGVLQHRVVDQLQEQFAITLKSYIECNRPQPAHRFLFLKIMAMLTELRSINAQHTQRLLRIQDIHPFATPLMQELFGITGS

Assay [7] deals with Cytochrome P450 2D6 (Homo sapiens) (UniProt P10635). The assay is described as follows: Cytochrome P450 Family 2 Subfamily D Member 6 (CYP2D6) small molecule antagonists: luciferase reporter qHTS assay (AID 1671196). Note: series mostly up to about 120 µM; nearly all actives have a fitted effect of over 50% in size. An outline of the steps: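 Quantitative HTS of Tox21 chemicals against CYP2D6 using a luminescent proluciferin substrate. After NADPH addition, 1 h room-temperature reaction; luminescence recorded 20 min post detection reagent.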
Cytochrome P450 2D6 (Homo sapiens), sequence (P10635 whole entry, looked up): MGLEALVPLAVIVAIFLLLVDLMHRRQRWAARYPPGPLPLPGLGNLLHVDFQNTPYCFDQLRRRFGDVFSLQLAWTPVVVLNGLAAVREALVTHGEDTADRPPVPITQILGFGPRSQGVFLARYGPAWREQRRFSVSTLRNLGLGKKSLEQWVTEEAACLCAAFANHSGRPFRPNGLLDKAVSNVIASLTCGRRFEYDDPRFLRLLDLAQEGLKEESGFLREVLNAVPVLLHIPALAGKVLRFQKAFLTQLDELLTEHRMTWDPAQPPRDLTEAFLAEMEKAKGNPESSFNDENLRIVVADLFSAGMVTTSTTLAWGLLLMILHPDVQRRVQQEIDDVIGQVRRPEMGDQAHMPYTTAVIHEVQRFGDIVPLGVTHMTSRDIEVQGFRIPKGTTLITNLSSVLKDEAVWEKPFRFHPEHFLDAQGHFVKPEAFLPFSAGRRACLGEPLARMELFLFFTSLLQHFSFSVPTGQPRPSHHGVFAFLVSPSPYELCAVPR
(In general: Reporter assays use an easily measured gene product as a stand-in for the process of interest.)

In assay [8] the target is Cytochrome P450 2C19 (Homo sapiens) (UniProt P33261). Nature of the assay: Cytochrome P450 Family 2 Subfamily C Member 19 (CYP2C19) small molecule antagonists: luciferase reporter qHTS assay (AID 1671197). Note: nearly all actives have a fitted effect of over 65% in size. Note: potency is the fitted concentration of half-maximal effect. The method in brief: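 Light output is proportional to CYP2C19 activity: proluciferin substrate is converted to luciferin, then detected by a luciferin detection reagent that also stops the 1 h, 37C NADPH-driven reaction. Ketoconazole serves as positive control.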
Cytochrome P450 2C19 (Homo sapiens), sequence (P33261 whole entry, looked up): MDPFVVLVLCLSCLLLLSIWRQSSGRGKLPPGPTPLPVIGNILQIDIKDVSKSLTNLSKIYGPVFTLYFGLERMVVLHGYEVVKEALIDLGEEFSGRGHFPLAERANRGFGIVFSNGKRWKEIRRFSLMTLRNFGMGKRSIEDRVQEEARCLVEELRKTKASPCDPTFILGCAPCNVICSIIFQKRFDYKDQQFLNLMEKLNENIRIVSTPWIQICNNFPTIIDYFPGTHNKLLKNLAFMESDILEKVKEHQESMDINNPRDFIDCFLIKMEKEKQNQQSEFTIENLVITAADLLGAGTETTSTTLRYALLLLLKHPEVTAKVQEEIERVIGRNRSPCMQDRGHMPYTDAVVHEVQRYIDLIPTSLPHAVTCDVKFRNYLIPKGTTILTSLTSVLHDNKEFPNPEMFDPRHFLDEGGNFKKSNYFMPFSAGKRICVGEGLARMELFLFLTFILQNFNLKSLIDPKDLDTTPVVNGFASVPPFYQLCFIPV

In assay [9] the target is Cytochrome P450 2C9 (Homo sapiens) (UniProt P11712). Nature of the assay: Cytochrome P450 Family 2 Subfamily C Member 9 (CYP2C9) small molecule antagonists: luciferase reporter qHTS assay (AID 1671198). Note: nearly all actives have a fitted effect of over 50% in size. Note: potency is the fitted concentration of half-maximal effect. The method in brief:
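Enzyme-substrate mix preincubated with compound 10 min at room temperature; reaction started with NADPH regeneration solution, 1 h 37C. Luminescent luciferin product read after 20 min detection reagent.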

The target of assay [10] is Cytochrome P450 1A2 (Homo sapiens) (UniProt P05177). The assay is described as follows: Cytochrome P450 Family 1 Subfamily A Member 2 (CYP1A2) small molecule antagonists: luciferase reporter qHTS assay (AID 1671199). Note: nearly all actives have a fitted effect of over 50% in size. Note: potency is the fitted concentration of half-maximal effect. An outline of the steps:
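Quantitative high-throughput format using the P450-Glo CYP1A2 system. Reaction initiated by NADPH regeneration solution, 1 h at room temperature, then stopped with detection reagent; luminescence measured 20 min later.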

Assay [11] has as its target Voltage-gated inwardly rectifying potassium channel KCNH2 (Homo sapiens) (UniProt Q12809). The assay is described as follows: Human Ether-a-go-go-Related Gene (hERG) channel small molecule antagonists: fluorescence cell-based qHTS assay (AID 1671200). An outline of the steps:
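U2OS cells expressing the channel were plated at 1000 cells/well, incubated overnight at 37 C, then loaded with FluxOR II thallium-sensitive dye for 1 h at room temperature in the dark, with a further 10 min at room temperature before stimulation.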

In assay [12] the target is Thyrotropin-releasing hormone receptor (Homo sapiens) (UniProt P34981). The assay is described as follows: qHTS assay to identify small molecule agonists of the thyrotropin-releasing hormone receptor (TRHR) signaling pathway (AID 1346891; calls by dose curve; note: series mostly up to about 58 µM). An outline of the steps:
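TRHR-expressing HEK293 cells were plated 18 h at 37 °C/5% CO2, loaded with calcium dye 2 h at 37 °C, then given compound in DMSO; fluorescence was read kinetically for 3 min at 1 s intervals.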

Assay [13] addresses Cytochrome P450 3A4 (Homo sapiens) (UniProt P08684). The assay is described as follows: Cytochrome P450 Family 3 Subfamily A Member 4 (CYP3A4) small molecule antagonists: luciferase reporter qHTS assay (AID 1671201). Note: nearly all actives have a fitted effect of over 50% in size. Note: potency is the fitted concentration of half-maximal effect. The method in brief:
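P450-Glo CYP3A4 system with proluciferin substrate; compounds preincubated 10 min RT with enzyme-substrate mix, then NADPH regeneration added for 1 h RT. Detection reagent 20 min, luminescence read as relative luminescence units.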

In assay [14] the target is Nuclear receptor subfamily 1 group I member 2 (Rattus norvegicus) (UniProt Q9R1A7). Nature of the assay: Rat pregnane X receptor (rPXR) activation by small molecules, qHTS assay (AID 1346983). Note: nearly all actives have a fitted effect of over 20% in size. The note with it: rPXR luciferase reporter cells, One-Glo luminescence, 24 h; max activation: hits give high values. An outline of the steps: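 Luminescent readout (One-Glo luciferase, 30 min room temperature) followed 24 hr compound treatment at 37 C of rPXR cells plated 2,000 per well and preincubated 5hr; qHTS format with compounds delivered in DMSO.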
Nuclear receptor subfamily 1 group I member 2 (Rattus norvegicus), sequence (Q9R1A7 whole entry, looked up): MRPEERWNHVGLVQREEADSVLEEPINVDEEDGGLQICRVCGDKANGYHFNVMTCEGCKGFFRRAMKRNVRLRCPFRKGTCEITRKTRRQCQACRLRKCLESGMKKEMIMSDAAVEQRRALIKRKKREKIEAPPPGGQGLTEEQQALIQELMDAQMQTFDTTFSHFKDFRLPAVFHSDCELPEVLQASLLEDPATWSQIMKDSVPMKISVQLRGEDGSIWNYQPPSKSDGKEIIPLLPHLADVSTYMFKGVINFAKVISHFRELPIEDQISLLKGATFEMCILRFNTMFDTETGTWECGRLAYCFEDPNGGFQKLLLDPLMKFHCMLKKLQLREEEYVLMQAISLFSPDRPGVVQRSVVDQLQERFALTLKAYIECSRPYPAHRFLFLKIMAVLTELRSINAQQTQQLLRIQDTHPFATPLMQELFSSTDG

For assay [15], the target named is Nuclear receptor subfamily 1 group I member 2 (Homo sapiens) (UniProt O75469). The assay is described as follows: CYP3A4 induction through human pregnane X receptor (PXR) by small molecules, qHTS assay (AID 1346984). Note: nearly all actives have a fitted effect of over 40% in size. An outline of the steps:
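Human PXR activation is tracked via CYP3A4 promoter-luciferase in DPX-2 (HepG2) cells. Compounds treat cells for 24hr at 37C, and luminescence is read after One-Glo.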

Assay [16] has the same target. The assay is described as follows: Human pregnane X receptor (PXR) activation by small molecules, qHTS assay (AID 1346985). Note: nearly all actives have a fitted effect of over 40% in size. An outline of the steps: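 DPX-2 cells (HepG2 co-transfected with a PXR response element and a CYP3A4-promoter luciferase construct) were seeded at 2,000 per well, rested 5 hr at 37C, then exposed to DMSO-dissolved compounds for 24 hr. Activation was read as luciferase luminescence.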

Values joined by “and” are separate entries in the source; they are usually repeats but may differ in a detail not shown here. Identical values can stand only once. Unmarked numbers belong to inactive results. Inconclusive results are not listed. Active and inactive are the calls of the source. Unless noted, calls come from the whole dose curve; as a rule, active = well fitted curve in the direction sought with a large enough effect in the repeat runs; inconclusive = weak or mixed curves; inactive = no such curve, though single readings can be large; an effect the other way counts as inactive or inconclusive.
% is set by controls: 0 for no effect and ±100 for the full control effect.

Cytochrome P450 2C9 (Homo sapiens), sequence (P11712 whole entry, looked up): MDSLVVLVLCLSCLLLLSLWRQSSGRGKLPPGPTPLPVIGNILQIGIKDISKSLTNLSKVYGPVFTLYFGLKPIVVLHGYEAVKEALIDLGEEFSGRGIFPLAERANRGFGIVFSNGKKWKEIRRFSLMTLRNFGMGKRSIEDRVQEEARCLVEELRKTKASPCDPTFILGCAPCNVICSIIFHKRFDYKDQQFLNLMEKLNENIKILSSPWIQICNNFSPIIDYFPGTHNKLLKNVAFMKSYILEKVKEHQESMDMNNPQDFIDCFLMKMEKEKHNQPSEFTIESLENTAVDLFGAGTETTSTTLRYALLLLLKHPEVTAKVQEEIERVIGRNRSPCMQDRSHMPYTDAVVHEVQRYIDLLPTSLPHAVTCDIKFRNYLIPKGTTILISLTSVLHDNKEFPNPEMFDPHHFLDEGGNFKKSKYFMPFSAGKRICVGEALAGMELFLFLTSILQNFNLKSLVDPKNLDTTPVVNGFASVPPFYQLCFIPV
Cytochrome P450 1A2 (Homo sapiens), sequence (P05177 whole entry, looked up): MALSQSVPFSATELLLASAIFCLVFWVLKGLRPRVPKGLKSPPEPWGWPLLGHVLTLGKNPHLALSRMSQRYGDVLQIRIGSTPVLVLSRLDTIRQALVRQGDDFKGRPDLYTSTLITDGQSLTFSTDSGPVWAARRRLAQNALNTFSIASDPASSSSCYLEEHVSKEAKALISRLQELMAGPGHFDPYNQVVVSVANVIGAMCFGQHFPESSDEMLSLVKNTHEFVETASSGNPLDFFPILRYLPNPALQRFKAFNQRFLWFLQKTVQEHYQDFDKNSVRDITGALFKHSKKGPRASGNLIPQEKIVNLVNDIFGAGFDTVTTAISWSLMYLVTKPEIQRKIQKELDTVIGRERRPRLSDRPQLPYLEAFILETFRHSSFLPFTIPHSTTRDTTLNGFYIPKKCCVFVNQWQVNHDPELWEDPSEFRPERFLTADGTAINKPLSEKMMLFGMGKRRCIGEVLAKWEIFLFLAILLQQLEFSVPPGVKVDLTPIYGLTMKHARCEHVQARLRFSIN
Voltage-gated inwardly rectifying potassium channel KCNH2 (Homo sapiens), sequence (Q12809 whole entry, looked up): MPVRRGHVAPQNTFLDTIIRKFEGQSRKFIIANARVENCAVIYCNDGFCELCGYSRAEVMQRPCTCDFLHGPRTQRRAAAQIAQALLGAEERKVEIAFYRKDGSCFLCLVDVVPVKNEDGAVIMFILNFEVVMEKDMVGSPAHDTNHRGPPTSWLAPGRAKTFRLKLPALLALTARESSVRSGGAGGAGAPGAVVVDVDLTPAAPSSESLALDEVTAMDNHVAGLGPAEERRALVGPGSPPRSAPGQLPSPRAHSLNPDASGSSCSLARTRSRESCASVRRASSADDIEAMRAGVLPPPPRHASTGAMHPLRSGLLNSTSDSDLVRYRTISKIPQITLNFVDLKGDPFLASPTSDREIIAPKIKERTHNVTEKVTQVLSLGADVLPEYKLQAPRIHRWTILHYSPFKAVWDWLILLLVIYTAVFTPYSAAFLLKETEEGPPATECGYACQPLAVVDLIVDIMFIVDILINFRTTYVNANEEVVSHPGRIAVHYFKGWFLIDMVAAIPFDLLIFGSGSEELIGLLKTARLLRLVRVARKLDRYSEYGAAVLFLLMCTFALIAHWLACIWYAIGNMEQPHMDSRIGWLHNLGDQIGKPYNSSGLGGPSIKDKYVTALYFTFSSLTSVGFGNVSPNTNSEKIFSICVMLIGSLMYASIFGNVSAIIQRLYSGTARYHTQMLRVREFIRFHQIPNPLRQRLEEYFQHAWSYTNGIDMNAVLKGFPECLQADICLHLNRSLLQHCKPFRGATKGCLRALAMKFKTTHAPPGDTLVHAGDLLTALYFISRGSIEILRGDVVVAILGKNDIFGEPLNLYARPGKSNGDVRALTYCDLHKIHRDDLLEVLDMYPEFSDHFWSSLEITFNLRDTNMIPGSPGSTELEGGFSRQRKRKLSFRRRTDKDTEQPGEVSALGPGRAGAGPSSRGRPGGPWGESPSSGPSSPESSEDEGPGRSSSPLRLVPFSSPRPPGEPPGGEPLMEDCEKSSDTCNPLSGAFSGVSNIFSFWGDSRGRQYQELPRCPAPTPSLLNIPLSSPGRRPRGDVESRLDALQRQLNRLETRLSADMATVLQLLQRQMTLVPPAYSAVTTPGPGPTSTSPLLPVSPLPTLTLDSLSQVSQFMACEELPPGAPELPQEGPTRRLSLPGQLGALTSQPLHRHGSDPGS
Cytochrome P450 3A4 (Homo sapiens), sequence (P08684 whole entry, looked up): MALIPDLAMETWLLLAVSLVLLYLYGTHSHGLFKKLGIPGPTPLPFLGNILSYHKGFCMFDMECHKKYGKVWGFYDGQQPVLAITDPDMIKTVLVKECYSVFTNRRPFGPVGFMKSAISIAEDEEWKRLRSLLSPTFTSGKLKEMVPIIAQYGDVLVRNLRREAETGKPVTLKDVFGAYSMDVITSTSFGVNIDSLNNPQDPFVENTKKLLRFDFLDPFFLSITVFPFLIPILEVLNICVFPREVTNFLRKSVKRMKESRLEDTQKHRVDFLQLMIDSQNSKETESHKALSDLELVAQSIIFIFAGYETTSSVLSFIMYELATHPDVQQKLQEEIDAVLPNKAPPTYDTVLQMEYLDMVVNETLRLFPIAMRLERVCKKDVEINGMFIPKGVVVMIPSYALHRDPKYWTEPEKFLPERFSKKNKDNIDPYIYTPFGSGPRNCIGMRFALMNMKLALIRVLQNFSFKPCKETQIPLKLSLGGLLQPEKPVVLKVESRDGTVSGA
Thyrotropin-releasing hormone receptor (Homo sapiens), sequence (P34981 whole entry, looked up): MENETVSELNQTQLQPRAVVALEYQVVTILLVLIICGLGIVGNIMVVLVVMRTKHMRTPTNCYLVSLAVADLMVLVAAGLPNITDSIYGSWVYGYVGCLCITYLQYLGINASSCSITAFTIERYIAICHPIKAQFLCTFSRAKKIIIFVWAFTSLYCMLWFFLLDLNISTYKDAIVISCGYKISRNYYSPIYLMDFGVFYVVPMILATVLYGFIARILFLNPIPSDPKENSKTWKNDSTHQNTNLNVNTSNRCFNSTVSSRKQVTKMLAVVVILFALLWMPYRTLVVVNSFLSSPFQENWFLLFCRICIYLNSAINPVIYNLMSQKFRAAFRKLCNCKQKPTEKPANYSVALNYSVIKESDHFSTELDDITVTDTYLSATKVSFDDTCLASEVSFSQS

`COC1CCC=CO1` (centres undefined): the Potency result in [1], in [2], in [3], in assay [5], in assay [6] and in assay [7] was “inactive” each time. Moreover, the Potency result in assay [8], in [9], in assay [10] and in [11] was “inactive” in each case. Moreover, the result in assay [4] was inactive.
Take `COc1ccc(N)c([N+](=O)[O-])c1`: the result in assay [12] and in assay [4] was inactive. For the same compound, the Potency entry in [2] and in assay [11] was “inactive” throughout. The Potency in assay [10] is 8.94 µM (active).
On to `CCCCCCCCCCCCCC(=O)OCC(O)CO` (centres undefined), for which the Potency result in assay [1], in assay [2], in assay [3], in assay [5], in [6] and in [7] was “inactive” each time. In addition, the Potency result in assay [11] and in assay [13] was “inactive” each time. The outcome in assay [4] was inactive. Moreover, the Potency is 35.6 µM (active) in assay [8], 22.4 µM (active) in assay [9] and 22.4 µM (active) in [10].
For `CSCC[C@H](NC(=O)[C@H](Cc1c[nH]c2ccccc12)NC(=O)CCNC(=O)OC(C)(C)C)C(=O)N[C@@H](CC(=O)O)C(=O)N[C@@H](Cc1ccccc1)C(N)=O`, the Potency entry in assay [1], in assay [2], in assay [3], in assay [5], in assay [6] and in assay [7] was “inactive” each time. The Potency result in [8], in assay [9], in assay [10] and in [11] was “inactive” throughout. Besides, the call in [4] was inactive.
In the case of `CCCOC(=O)c1c(Cl)c(Cl)c(Cl)c(Cl)c1C(=O)OCCC`, the compound was classed as inactive in assay [12]. The Potency entry in assay [1], in [2], in [5], in [7] and in assay [11] was “inactive” each time. Moreover, the Potency is 17.2 µM (active) in [6], 7.1 µM (active) in [8], 17.8 µM (active) in assay [9] and 2.24 µM (active) in assay [10].
`CC[C@H]1OC(=O)[C@H](C)[C@@H](O[C@H]2C[C@@](C)(OC)[C@@H](O)[C@H](C)O2)[C@H](C)[C@@H](O[C@@H]2O[C@H](C)C[C@H](N(C)C)[C@H]2O)[C@](C)(O)C[C@@H](C)C(=O)[C@H](C)[C@@H](O)[C@]1(C)O`: the Potency entry in [1], in [2], in assay [3], in [5], in [6] and in assay [15] was “inactive” in each case. Also, the Potency result in assay [16], in assay [7], in assay [8] and in [10] was “inactive” in each case. The result in [4] was inactive. Also, the max activation in assay [14] is -0.703% and -0.253%. Further, the Potency in assay [13] was 3.45 µM (active).
On to `CCN(CC)C(=O)N1CCN(C)CC1`, for which the Potency result in [1], in assay [2], in assay [3], in [5], in assay [6] and in assay [15] was “inactive” each time. For the same compound, the Potency result in assay [16], in [7] and in assay [8] was “inactive” in each case. The compound was classed as inactive in assay [4]. In addition, the max activation in assay [14] is -2.03%.
`CC(C)(C)NCC(O)COc1cccc2c1C[C@H](O)[C@H](O)C2` (some centres undefined): the Potency result in assay [1], in [2], in assay [3], in [5], in assay [6] and in [15] was “inactive” each time. Moreover, the Potency result in assay [16], in [7], in [8] and in assay [13] was “inactive” in each case. The call in assay [4] was inactive. Moreover, the max activation in assay [14] was -1.94%.
In the case of `O=C(O)CCC(=O)c1ccc(-c2ccccc2)cc1`, the Potency result in [1], in [2], in assay [3], in [5], in [6] and in assay [15] was “inactive” each time. Further, the Potency result in [16], in assay [7], in [9], in assay [10], in [11] and in assay [13] was “inactive” each time. Also, the call in assay [4] was inactive. Besides, in assay [14], the max activation is 11.9%.

(Values after PubChem BioAssay (Tox21).)
